# Measured values taken from the OligoGym collection.
# Biological target: APOL1
# Assay: pooled miR-30 sensor sort-seq; sequence = guide strand
# Conditions: shRNA
# Note: reference of the scale not given here.
row,Sequence,sensor-assay potency score (higher = more potent)
1,TTTGAGGATCTCCAGTATCTGT,-1.27
2,TTGTCTTGCAAGGTTGTCCAGA,-0.407
3,TTTTGTTGCACCCTCGCTCCAG,-0.279
4,TTAGTCTAAAGTAAACTGCTTC,-0.132
5,TTGTCTTTCATGATCATTTGTC,0.325
6,TATCCAACTGTTCTAACTCTTG,-1.08
7,TCAAGCTCACTTTTCAACCGAG,-0.112
8,TAACTCTTGGGCTTTCTCCATT,-0.755
9,TTCATTAACCCTCTCCACCTGT,-0.144
10,TATCGTGCCAGTTTTTGTCTTT,-0.367
11,TTTGTTGCACCCTCGCTCCAGC,-0.393
12,TAGCTTCTCCTCCAGCTCCTGA,-0.925

# Biological target: APTX
# Assay: as above
# Conditions: shRNA
row,Sequence,sensor-assay potency score (higher = more potent)
1,TTATCAGTGATCTTGGTCTCTG,-0.647
2,TATCAGTGATCTTGGTCTCTGG,-0.564
3,TTTCTTATCAGTGATCTTGGTC,-0.281
4,TTGCTGTCGAGAACATTTCTTA,-0.631
5,TGGAAGTCTGATTCGCTGGTGC,-0.603
6,TATAGAATCACTGTTGCCTGAT,0.198
7,TCAGTGATCTTGGTCTCTGGGC,-0.249

# Biological target: ARF4
# Assay: as above
# Conditions: shRNA
row,Sequence,sensor-assay potency score (higher = more potent)
1,TTGTGTTGCACAAGTGGCTTGA,0.462
2,TTCCACATTAAAACCAATGGTA,-0.547
3,TAGCATTTGGCAAATCCTGTTT,-0.434
4,TTCTATCTTGACCACCAACATC,-1.78
5,TAATTTTGTTGTAACAAGCCTA,-0.0701
6,TTTATCTGTCATTTCACTGATG,-0.303
7,TTTATCAAACATGTCCTTGGTT,0.237
8,TTTTCTGCAGCTCATCTGCTAC,-0.921
9,TTATCAAACATGTCCTTGGTTA,-0.479
10,TACAGAATGGTTGTCTTGCCAG,-0.56
11,TTATACAGAATGGTTGTCTTGC,0.842
12,TTTCACGATCGTTGCTATCTAC,0.0471
13,AATTTTGTTGTAACAAGCCTAG,-0.535
14,AATTTTATCAAACATGTCCTTG,-0.486
15,TTGAACATACCATGTTCTGTTA,-0.718
16,TTGACAGCCAGTCAAGTCCTTC,-0.84
17,TTGTCTTGCCAGCAGCATCCAA,-0.778
18,TATCTTGACCACCAACATCCCA,-1.07
19,TTCTGTTACGAAGAGACTGAAG,-1.25
